Assay results taken from PubChem BioAssay AID1851 (National Center for Advancing Translational Sciences (NCATS), 2009).
Where “and” joins values, the source holds several entries; their conditions need not be identical. Equal values may be shown once. In all, about 16,000 compounds went through this assay and about 2,600 (16%) were called active. Roughly 20% stayed inconclusive and do not appear here. Only a sample is shown. A number with no mark means an inactive call. Calls follow the shape of the dose curve; as a rule, active = well fitted curve in the direction sought with a large enough effect; inconclusive = small, poorly fitted or top-dose-only effect, or effect the other way; inactive = no such curve, though single readings can be large or run the other way.

These compounds were tested against Cytochrome P450 2D6 (Homo sapiens) (UniProt P10635) (assay: Cytochrome panel assay with activity outcomes). Settings: recombinant CYP, pro-luciferin dealkylation, luminescence, p450-cyp2d6; series mostly up to 57.1 µM.
% is scaled to controls: 0 for no effect and ±100 for the full control effect.

Sequence of Cytochrome P450 2D6 (Homo sapiens) (P10635 whole entry, looked up): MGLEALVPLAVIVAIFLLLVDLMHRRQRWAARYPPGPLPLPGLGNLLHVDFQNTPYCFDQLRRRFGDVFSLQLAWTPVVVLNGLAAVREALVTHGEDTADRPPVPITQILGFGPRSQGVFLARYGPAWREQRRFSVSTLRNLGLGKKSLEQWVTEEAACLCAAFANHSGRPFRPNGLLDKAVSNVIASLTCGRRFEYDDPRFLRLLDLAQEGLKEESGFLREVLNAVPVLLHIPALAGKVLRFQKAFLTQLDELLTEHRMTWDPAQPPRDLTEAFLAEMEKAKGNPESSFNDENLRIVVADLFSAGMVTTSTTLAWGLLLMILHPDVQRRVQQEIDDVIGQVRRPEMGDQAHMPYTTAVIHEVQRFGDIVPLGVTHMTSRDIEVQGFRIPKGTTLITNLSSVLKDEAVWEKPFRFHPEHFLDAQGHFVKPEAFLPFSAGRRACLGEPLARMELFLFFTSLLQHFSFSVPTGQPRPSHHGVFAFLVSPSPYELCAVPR

| Compound | AC50 | activity, negative = inhibition |
| --- | --- | --- |
| COc1ccc2nc(NCN3C(=O)c4ccccc4C3=O)sc2c1 |  | -19.6% [at 11.4 µM] |
| CN(C)c1ncc2nc(-c3ccc(F)cc3)c(=O)n(Cc3cccs3)c2n1 | inactive |  |
| C=C(NC(=O)C(=C)NC(=O)c1csc(C2=N[C@@H]3c4csc(n4)[C@@H]4NC(=O)c5csc(n5)[C@@H]([C@](C)(O)[C@H](C)O)NC(=O)[C@@H]5CSC(=N5)/C(=C/C)NC(=O)[C@@H]([C@H](C)O)NC(=O)c5csc(n5)[C@]3(CC2)NC(=O)[C@@H](C)NC(=O)C(=C)NC(=O)[C@@H](C)NC(=O)[C@@H]([C@@H](C)CC)N[C@H]2C=Cc3c([C@H](C)O)cc(nc3[C@@H]2O)C(=O)O[C@H]4C)n1)C(N)=O | inactive |  |
| CC[C@]1(O)C[C@@H]2CN(CCc3c([nH]c4ccccc34)[C@](C(=O)OC)(c3cc4c(cc3OC)N(C)[C@H]3[C@](O)(C(=O)OC)[C@@H](C(=O)OC)[C@@]5(CC)C=CCN6CC[C@@]43[C@@H]65)C2)C1 | inactive |  |
| COc1ccc(COC(=O)N/N=C2/C[C@@H](O)[C@@H](O)[C@@H]3[C@H]4C(=O)N(c5ccc(F)cc5F)C(=O)[C@@H]4CC[C@@H]23)cc1 |  | -3.12% [at 11.4 µM] |
| CC(=O)N(NC(=O)c1ccccc1Cl)C1CC(=O)N(c2ccc(C)cc2)C1=O (stereo not given) | inactive |  |
| c1cncc(-c2cc(-n3ccnc3)ncn2)c1 | 15.8 µM (active) |  |
| C[C@@]1(C(=O)O)NCCc2cc(O)c(O)cc21 | inactive |  |
| Cc1cccc(CN2CCN([C@@H](c3ccccc3)c3ccc(Cl)cc3)CC2)c1 | 3.16 µM (active) |  |
| O=C(CC(=O)N/N=C\c1c(Cl)cccc1Cl)NCc1ccccc1 | inactive |  |
| CCn1c(/C=C2/C(=O)N(C)c3ccccc32)nc2ccccc2c1=O | inactive |  |
| C[C@H](Oc1ccccc1)C(=O)N[C@@H]1C(=O)N2[C@@H]1SC(C)(C)[C@@H]2C(=O)O | inactive |  |
| CCOC(=O)C1CCN(C(=O)c2ccccc2NC(C)=O)CC1 | inactive |  |
| CCOC(=O)c1c(C)n(C)c2ccc(OC)c(NS(=O)(=O)c3ccc(Cl)s3)c12 | inactive |  |
| O=C(Cn1ccc2ccccc2c1=O)N1CCN(c2cccc(Cl)c2)CC1 | inactive |  |
| C/C(=N/S(=O)(=O)c1ccc(Cl)c(Cl)c1)OCC(C)(C)C |  | 8.65% [at 11.4 µM] |
| Cc1ccccc1OCC(O)Cn1c2ccccc2c2ccccc21 (stereo not given) | 0.891 µM (active) |  |
| CCN1C(=O)C2(SC(NC(C)=O)=NN2C(C)=O)c2cc(C)ccc21 (stereo not given) | inactive |  |
| Cc1snc(SCC(=O)N/N=C(\N)COc2cccc(C(F)(F)F)c2)c1C#N | inactive |  |
| Cc1ccccc1CS(=O)(=O)Cc1ccc(C(=O)NCc2cccnc2)o1 | 10 µM (active) |  |
| Cn1cccc1C(=O)N1CCC[C@@]2(CCN(Cc3cc(C(F)(F)F)cc(C(F)(F)F)c3)C2)C1 | 3.98 µM (active) |  |
| Nc1ncnc2c1ncn2[C@@H]1CCCO1 | inactive |  |
| CCOc1cc(/C=C2/SC(=O)N(CC(=O)N3CCc4ccccc4C3)C2=O)ccc1OCC(=O)O | inactive |  |
| CC(C)CC(=O)Nc1ccc2c(c1)oc1ccccc12 | inactive |  |

| Compound | AC50 | activity, negative = inhibition |
| --- | --- | --- |
| O=C(O)[C@H]([C@H]1NCCS1)N1Cc2ccccc2C1 |  | 5.75% [at 11.4 µM] |
| COc1ccc(-c2c(C)oc3c(CN4CCN(CCO)CC4)c(O)ccc3c2=O)cc1OC | inactive |  |
| COCCn1c(=O)c(-c2ccc(F)cc2)nc2cncnc21 | inactive |  |
| COCCCNC(=O)CN(c1ccc(OC)cc1)S(=O)(=O)c1ccc(NC(C)=O)cc1 | inactive |  |
| O=S(=O)(O)c1ccc(-c2nnc(-c3ccccn3)nc2-c2ccc(S(=O)(=O)O)o2)o1 |  | 16.6% [at 11.4 µM] |
| Cn1c(=O)c2[nH]c(CCC(=O)O)nc2n(C)c1=O |  | -4.99% [at 11.4 µM] |
| COC(=O)C(NC(=O)c1ccc(Cl)cc1)(Nc1nc(C)cs1)C(F)(F)F (stereo not given) | inactive |  |
| N#Cc1cccc(-c2nc3cnc(Oc4cccc(Cl)c4)nc3n(C3CC3)c2=O)c1 | inactive |  |
| C[C@@H](C(=O)O)/C(=C/c1ccc2c(c1)OCO2)C(=O)O |  | 14.3% [at 11.4 µM] |
| CC(C)Cn1cnc2c(Sc3c([N+](=O)[O-])ncn3C)nc(N)nc21 |  | 8.92% [at 11.4 µM] |
| COc1ccccc1NC(=O)Nc1nc(-c2cccnc2)nc2ccccc12 | inactive |  |
| O=C1C=CC(=Nc2cccc3c(N=C4C=CC(=O)O4)cccc23)O1 |  | 3.55% [at 11.4 µM] |
| O=C(Nc1ccccc1Cl)c1ccccc1Cl | inactive |  |
| CC1(C)CC(=O)C(C(c2cccc(O)c2O)C2C(=O)CC(C)(C)CC2=O)C(=O)C1 |  | -12.6% [at 11.4 µM] |
| C=CCNC(=O)C1CCN(S(=O)(=O)CC)CC1 | inactive |  |
| c1ccc(C(c2ccccc2)N2CC3(CCNCC3)C2)cc1 | 2.51 µM (active) |  |
| COc1ccccc1CN1CCC2(CC1)CCN(C(=O)c1ccco1)CC2 | 12.6 µM (active) |  |
| COC(=O)C1=C(NC(=O)c2cccc(OC)c2)CCS1 | inactive |  |
| CC[C@@H]1OC(=O)[C@H](C)[C@H](O[C@@H]2C[C@](C)(OC)[C@H](O)[C@H](C)O2)[C@H](C)[C@H](O[C@@H]2O[C@@H](C)C[C@@H](N(C)C)[C@@H]2O)[C@](C)(O)C[C@H](C)C(=NOCOCCOC)[C@H](C)[C@H](O)[C@]1(C)O | inactive |  |
| CCCCCC(=O)O[C@H](CC(=O)O)C[N+](C)(C)C | inactive |  |
| COCCn1c(=O)c(-c2cccc(C#N)c2)nc2cnc(N3CCOCC3)nc21 | inactive |  |
| O=C(c1cnccn1)N1CCC2(CCCN(C(c3ccccc3)c3ccccc3)C2)CC1 | 10 µM (active) |  |
| COc1cc(N=C(N)N=C(N)N)c2ncccc2c1 |  | -2.16% [at 11.4 µM] |
| CCOCC(=O)Nc1c(C(=O)Nc2ccccc2OC)oc2ccccc12 | inactive |  |

| Compound | AC50 | activity, negative = inhibition |
| --- | --- | --- |
| NS(=O)(=O)c1ccc(N=Nc2ncccc2O)cc1 |  | -13% [at 11.4 µM] |
| O=C(C1CCCCC1)N1CC(=O)N2CCc3ccccc3[C@@H]2C1 | inactive |  |
| COc1cc(OC)c(C2C(C(=O)O)c3ccccc3C(=O)N2C)cc1OC (stereo not given) | inactive |  |
| CSc1nsc(/C=C/Nc2ccc(Cl)cc2)c1C#N | inactive |  |
| CC1=Nc2ccccc2/C1=C\c1nc(-c2ccc(C(F)(F)F)cc2)oc1O | inactive |  |
| NCCNS(=O)(=O)c1ccc(N)cc1 |  | 1.63% [at 11.4 µM] |
| Cc1ccc(S(=O)(=O)N2CCN(C(=O)c3ccccc3)C2C(C)C)cc1 (stereo not given) | 14.1 µM (active) |  |
| Nc1ncnc2c1ncn2C[C@@H](O)C(=O)O |  | 10.9% [at 11.4 µM] |
| CCOC(=O)c1c(C)[nH]c(C)c1C(=O)COC(=O)c1ccc(S(=O)(=O)N(CC)CC)cc1 | 28.2 µM (active) |  |
| CC1(C)C2([N+](=O)[O-])CN3CC1([N+](=O)[O-])CN(C2)C3c1ccccc1 (stereo not given) | inactive |  |
| O=C1NCN(c2ccccc2)C12CCN(CCCC(c1ccc(F)cc1)c1ccc(F)cc1)CC2 | 10 µM (active) and 1.58 µM (active) |  |
| Cc1nc2ncnn2c(C)c1CCC(=O)NCCC1=CCCCC1 | inactive |  |
| O=S(=O)(c1ccc(F)cc1)N1CCCC(CO)C1 (stereo not given) | inactive |  |
| COc1cccc(C(=O)n2c(SC)nc3cc4c(cc32)OCCO4)c1 | inactive |  |
| COc1ccccc1NC(=O)[C@H](COCc1ccccc1)NC(=O)OC(C)(C)C | inactive |  |
| COC(=O)N1CCC[C@@]2(CCN(c3ccccn3)C2)C1 | 12.6 µM (active) |  |
| C#CCCCO/N=C1/C[C@@H](O)[C@@H](O)[C@@H]2[C@@H]3C(=O)N([C@@H](C)c4ccccc4)C(=O)[C@H]3CC[C@H]12 |  | 12% [at 11.4 µM] |
| CSC(=NC#N)N1CCN(c2ccc(Cl)cc2)CC1 | 0.316 µM (active) |  |
| CSc1nc(N)c2ncn([C@@H]3O[C@@H](COP(=O)(O)OP(=O)(O)O)[C@@H](O)[C@H]3O)c2n1 | inactive |  |
| O=C(C[n+]1cccc(NC(=O)c2ccccc2)c1)c1ccc(NC(=O)c2ccccc2)cc1 | 14.1 µM (active) |  |
| O=C(O)c1cccc(N2CCCC2=O)c1 | 0.251 µM (active) |  |
| CC(C)(Oc1ccc(Cl)cc1)C(=O)Nc1cccnc1 | inactive |  |
| C[C@](O)(c1ccccc1)c1nccc2ccccc12 |  | -11.5% [at 11.4 µM] |
| Cc1cccc(NC(=O)CSc2nc(-c3ccccc3)c(C#N)c(=O)[nH]2)c1C | inactive |  |

| Compound | AC50 | activity, negative = inhibition |
| --- | --- | --- |
| CCN(CC)C(=O)CSc1nc(O)cc(=O)n1CC | inactive |  |
| C[C@H](O/N=C1/[C@H]2O[C@@H]2[C@@H](O)[C@H]2[C@H]1CCn1c(=O)n(-c3ccccc3)c(=O)n12)c1cn([C@H](CO)Cc2ccccc2)nn1 |  | -8.19% [at 11.4 µM] and 10.1% [at 11.4 µM] |
| COc1cccc(/C=N\NC(=O)C2C(=O)NCC2c2ccccc2)c1O (stereo not given) | inactive |  |
| COC(=O)[C@@]1(Cc2ccccc2)[C@H]2c3cc(C(=O)N4CCCC4)n(CC4CC4)c3C[C@H]2CN1C(=O)c1ccccc1 | inactive |  |
| CC1CCC(C(C)C)C(OCC(O)CN2CCN(Cc3ccccc3)CC2)C1 (stereo not given) | 0.112 µM (active) |  |
| COc1ccc(C(=O)N2CCC3(CCN(C(=O)Nc4cccc(F)c4)CC3)CC2)cc1 | inactive |  |
| COC(=O)c1sc2ccccc2c1-n1cccc1C(=O)C(=O)Nc1ccc(Cl)cc1 | inactive |  |
| O=C(CN1C(=O)NC2(CCCCCC2)C1=O)N1CCN(S(=O)(=O)c2ccc(Cl)cc2)CC1 | inactive |  |
| COc1ccc(CNc2ccnc(-c3ccc(C(=O)N(C)C)cc3)n2)c(OC)c1 | inactive |  |
| O=C(Nc1cnn(Cc2ccc(Cl)cc2)c1)c1ccc([N+](=O)[O-])cc1 | inactive |  |
| CCCCCCC1CC(C)(/C(C)=N/NC(N)=O)OC1=O (stereo not given) | inactive |  |
| CCC#CCOCC(=O)Nc1ccccc1 | inactive |  |
| C#C[C@]1(O)CC[C@@H]2[C@H]3CCC4=CCCC[C@@H]4[C@@H]3CC[C@@]21C |  | -2.89% [at 25.6 µM] |
| CC1=CC(=C2C(=O)c3ccccc3C2=O)C=C(C)N1Cc1ccco1 | inactive |  |
| CCOC(=O)CN(C(=O)CCC(=O)Nc1cc(C)on1)C(C(=O)NC1CCCC1)c1cccnc1 (stereo not given) | inactive |  |
| CCC(Sc1nc2cc3c(cc2c(=O)n1Cc1ccco1)OCO3)C(=O)Nc1cccc(OC)c1 (stereo not given) | 3.16 µM (active) |  |
| CN(Cc1ccco1)c1ncncc1-c1cccnc1 | inactive |  |
| Oc1ccc2ccccc2c1Cc1c(O)ccc2ccccc12 |  | 3.09% [at 11.4 µM] |
| OC(COCc1ccccc1)Cn1cnc2ccccc21 (stereo not given) | 14.1 µM (active) |  |
| CCCC(=O)n1nc(-c2cccnc2)nc1N | inactive |  |
| CCn1c(=O)cc(OCC(=O)Nc2cccnc2)c2ccccc21 | 6.31 µM (active) |  |
| CCOC(=O)c1sc2nc3c(cc2c1N)COC(C(C)C)C3 (stereo not given) | inactive |  |
| COC(=O)[C@@H]1C[C@H]1[C@@H](NC(=O)c1cccnc1)c1ccccc1 | inactive |  |
